ELG1 genotox: inducers of genotoxicity in HEK293T ELG1-luciferase cells | HEK293T ELG1-luciferase reporter, luminescence, 16 h | Potency, µM (top dose mostly 46 µM), most hits filed as activators | 330,000 compounds, 1.3% hits; note: nearly all actives have a fitted effect of over 60% in size
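DMSO vehicle served as control against compound-treated ELG1-luciferase HEK293T cells; exposure lasted 16 hr at 37 °C and 5% CO2, followed by ONE-Glo luminescence detection after 30 min.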
SMN2 splice enh: enhancers of SMN2 splice variant expression | HEK293 SMN2-luciferase splicing reporter, luminescence, 30-36 h | Potency, µM (top dose mostly 46.1 µM), actives largely listed as activators | 210,000 compounds, 2.8% hits | AID 1458; note: nearly all actives have a fitted effect of over 55% in size
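qHTS luciferase splicing reporter: luminescence rises when SMN2 exon 7 is included in transfected HEK293 cells. Compound exposure lasted 30-36 h at 37C, with 4.5 mM final sodium butyrate as control, followed by a ONE-Glo read.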
NPC1 promoter act: activators of NPC1 promoter; Huh7 NPC1 promoter luciferase reporter, 24 h; Potency, µM (series often up to 9.22 µM), actives largely listed as activators; 320,000 compounds, 2.4% hits; AID 485313; note: nearly all actives have a fitted effect of over 60% in size
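Huh7 cells stably carrying NPC1 promoter–luciferase, plated in Opti-MEM with 10% FBS for 2 h, were exposed to compound in DMSO for 24 h at 37 °C; luciferase reagent was added for 10 min and luminescence read.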
KinaseGlo FLuc: counter-screen: inhibitors of Kinase-Glo firefly luciferase; Q27757; Kinase-Glo luciferase, ATP luminescence, 8 min; Potency, µM (highest dose often 38.3 µM), hits mostly inhibitors; 200,000 compounds, 0.28% hits; AID 1379; note: nearly all actives have a fitted effect of over 60% in size
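Compounds were added to a substrate mix at pH 7.2 (50 mM imidazole, 10 uM ATP, within the enzyme's linear range), followed by Kinase-Glo detection reagent; luminescence was measured after 8 minutes at ambient temperature.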
Rab9 prom act: Rab9 promoter activation. 320,000 compounds, 2.8% hits. Potency, µM (highest dose often 9.22 µM), most hits filed as activators. Huh7 Rab9 promoter-luciferase reporter, luminescence, 24 h. AID 485297; note: nearly all actives have a fitted effect of over 60% in size
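Luciferase signal after 10 min detection reagent at ambient indicates Rab9 promoter upregulation; stably transfected Huh7 cells were treated 24 h with compound in DMSO at 37 °C, 5% CO2.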
FLuc modulator: firefly luciferase modulation, counter-screen for miR-21 project; P08659; purified FLuc, Km substrates, luminescence inhibition; Potency, µM (highest dose often 57.5 µM), usual class: inhibitors; 360,000 compounds, 6.9% hits; AID 588342; note: nearly all actives have a fitted effect of over 55% in size
Target sequence (P08659 whole entry, looked up): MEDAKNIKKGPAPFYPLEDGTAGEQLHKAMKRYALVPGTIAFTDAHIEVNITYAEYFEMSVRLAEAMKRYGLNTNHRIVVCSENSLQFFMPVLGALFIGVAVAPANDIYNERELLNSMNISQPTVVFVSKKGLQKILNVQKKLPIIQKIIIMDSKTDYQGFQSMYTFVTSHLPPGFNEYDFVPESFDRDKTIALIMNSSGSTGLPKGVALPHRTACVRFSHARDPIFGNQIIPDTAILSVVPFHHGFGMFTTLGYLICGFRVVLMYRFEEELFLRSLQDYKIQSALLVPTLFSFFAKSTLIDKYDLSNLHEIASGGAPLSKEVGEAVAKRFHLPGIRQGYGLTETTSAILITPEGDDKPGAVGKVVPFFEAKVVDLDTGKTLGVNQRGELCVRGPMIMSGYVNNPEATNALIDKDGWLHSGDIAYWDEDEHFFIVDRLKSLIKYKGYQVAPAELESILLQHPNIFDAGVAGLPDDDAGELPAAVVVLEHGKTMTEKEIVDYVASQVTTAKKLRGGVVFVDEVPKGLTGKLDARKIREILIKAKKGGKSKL
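Biochemical qHTS of compounds, final roughly 60 µM downward over six points, against 10 nM purified firefly luciferase using Km concentrations of substrates (10 uM D-luciferin, 10 uM ATP) in Tris acetate pH 7.5 buffer; luminescence output.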
A number is an active result; [ ] = another dose, or the depositor's remark. The list is not random: actives were taken first. Their share in the collection is about 7.5%. Calls come from the whole dose curve; as a rule, active = well fitted curve in the direction sought with a large enough effect; inconclusive = small, poorly fitted or top-dose-only effect, or another doubt; inactive = no such curve, though single readings can be large; an effect the other way counts as inactive or inconclusive.

`COC(C(=O)N/N=C(\C)c1ccc(C(C)(C)C)cc1)c1ccccc1` (stereo not drawn) gave ELG1 genotox inactive, NPC1 promoter act inactive, Rab9 prom act inactive and FLuc modulator inactive.
Screening Fc1ccc(-n2ncc3c(SCc4cccnc4)ncnc32)cc1 returned ELG1 genotox 23.1µM, SMN2 splice enh inactive, NPC1 promoter act inactive, KinaseGlo FLuc inactive, Rab9 prom act inconclusive and FLuc modulator 6.75µM.
Screening Cc1ccc(Cl)cc1NC(=O)CSc1nc2ccccc2c2nc(-c3ccccc3)nn12 returned FLuc modulator inactive.
`Oc1ccccc1CNc1cnc2ccccc2c1` gave ELG1 genotox inconclusive, SMN2 splice enh inconclusive, NPC1 promoter act inconclusive, KinaseGlo FLuc inactive, Rab9 prom act inconclusive and FLuc modulator 11µM.
`COc1ccc(NC(=O)Nc2nnc(-c3cccs3)s2)cc1` gave ELG1 genotox inactive, NPC1 promoter act 4.5µM, Rab9 prom act 4µM and FLuc modulator inconclusive.
Screening Cc1ccc(CCC(=O)Nc2ccccc2C(=O)O)o1 returned ELG1 genotox inconclusive, NPC1 promoter act inconclusive, Rab9 prom act inconclusive and FLuc modulator 17µM.
Screening CC1CCN(c2nc3ccc(C(=O)NCCCN4CCCCC4C)cc3s2)CC1 (stereo not drawn) returned ELG1 genotox inconclusive, NPC1 promoter act inactive, Rab9 prom act inactive and FLuc modulator inconclusive.
Screening Cc1ccc(C2CC(=O)n3nc(-c4ccc(Cl)cc4)nc3S2)cc1 (stereo not drawn) returned SMN2 splice enh inactive and FLuc modulator inconclusive.
CC1CCc2c(C(=O)Nc3ccccn3)csc2C1 (stereo not drawn) was read as ELG1 genotox inconclusive, NPC1 promoter act 3.55µM, Rab9 prom act 3.16µM and FLuc modulator 2.13µM.
Screening CN(C(=O)COC(=O)c1cc2ccccc2cc1O)C1CCCCC1 returned ELG1 genotox inactive, NPC1 promoter act inactive, Rab9 prom act inactive and FLuc modulator 19µM.
For COc1ccc(-n2ncc3c(N4CCC(C)CC4)ncnc32)cc1 the results were ELG1 genotox 0.26µM, NPC1 promoter act 0.11µM, Rab9 prom act 0.1µM and FLuc modulator 0.54µM.
`S=C(NCCN1CCOCC1)Nc1ccc(-c2nc3ccccc3[nH]2)cc1` gave ELG1 genotox inactive, SMN2 splice enh inactive, NPC1 promoter act inactive, KinaseGlo FLuc inactive, Rab9 prom act inconclusive and FLuc modulator inconclusive.
Screening Cc1ccc(C(=O)Nc2sc3c(c2C(=O)O)CCCC3)o1 returned ELG1 genotox inactive, NPC1 promoter act inconclusive, Rab9 prom act inconclusive and FLuc modulator 12µM.
`CCOC(=O)c1cc2c(nc1N)CCCC2` gave ELG1 genotox inactive, NPC1 promoter act inactive, Rab9 prom act inactive and FLuc modulator inactive.
CCOC(=O)c1c(C)[nH]c(C)c1S(=O)(=O)NCC(=O)Nc1ccc(C)cc1C was read as FLuc modulator inactive.
O=Cc1ccc(OCCOc2ccc([N+](=O)[O-])cc2)cc1 was read as ELG1 genotox inactive, NPC1 promoter act inactive, Rab9 prom act inactive and FLuc modulator inactive.
For O=S(=O)(c1cccc(-c2nc3ccccc3s2)c1)N1CCCC1 the results were ELG1 genotox inactive, SMN2 splice enh inactive, NPC1 promoter act inactive, KinaseGlo FLuc inactive, Rab9 prom act inactive and FLuc modulator inactive[2.3 µM].
For O=C(CSc1cn(CCNC(=O)c2ccccc2F)c2ccccc12)Nc1ccc2c(c1)OCCO2 the results were SMN2 splice enh inactive and FLuc modulator 13µM.
For O=C(NCCCN1CCCC1=O)C(=O)Nc1cccc(F)c1 the results were ELG1 genotox inconclusive, NPC1 promoter act inconclusive, Rab9 prom act 3.16µM and FLuc modulator 16.9µM.
CC(=O)Nc1ccccc1C(=O)C(=O)Nc1cccc(C(=O)NCc2ccccc2)c1 was read as ELG1 genotox inactive, SMN2 splice enh inactive, NPC1 promoter act inactive, KinaseGlo FLuc inactive, Rab9 prom act inactive and FLuc modulator inactive.
COc1ccc(C(=O)COC(=O)c2cc(=O)[nH]c3ccccc23)c(OC)c1 was read as ELG1 genotox inconclusive, NPC1 promoter act 3.16µM, Rab9 prom act 2.24µM and FLuc modulator inconclusive.
For CC(=O)c1cc(C(=O)Nc2ccc3ccccc3c2)c(C)o1 the results were ELG1 genotox inactive, NPC1 promoter act inactive, Rab9 prom act inactive and FLuc modulator inactive.
Screening O=C(NCCc1ccccc1)C1(c2cccs2)CCOCC1 returned FLuc modulator inactive.
For Cc1ccc(-c2noc(C3CC(=O)N(c4ccc5c(c4)OCCO5)C3)n2)cc1 (stereo not drawn) the results were FLuc modulator inactive.
Screening COc1cc(/C=N/NC(=O)c2ccncc2)ccc1O returned ELG1 genotox inactive, NPC1 promoter act inactive, Rab9 prom act inactive and FLuc modulator inactive.
`COCC(C)n1c(C)cc(C(=O)COC(=O)c2n[nH]c3ccccc23)c1C` (stereo not drawn) gave ELG1 genotox inconclusive, SMN2 splice enh inactive, NPC1 promoter act 1µM, KinaseGlo FLuc inactive, Rab9 prom act 0.631µM and FLuc modulator 3.01µM.
For Cn1c(NC(=O)c2cc(-c3ccc4c(c3)OCO4)nc3ccccc23)cc(=O)n(C)c1=O the results were ELG1 genotox inconclusive, SMN2 splice enh 10µM, NPC1 promoter act inactive, KinaseGlo FLuc inconclusive, Rab9 prom act inactive and FLuc modulator 2.1µM.
N#C/C(=C\c1ccccc1)C(=O)Nc1sc2c(c1C(N)=O)CCC2 was read as SMN2 splice enh inactive and FLuc modulator inconclusive.
For Cc1ccc(NCc2nc3ccccc3n2C)cc1 the results were ELG1 genotox 1.5µM, SMN2 splice enh 2.2µM, NPC1 promoter act 1.1µM, KinaseGlo FLuc inconclusive, Rab9 prom act 0.63µM and FLuc modulator 3.4µM.
Screening Cc1cccc(-c2nc3c4ccccc4nc(N4CCN(c5ccccc5F)CC4)n3n2)c1 returned SMN2 splice enh inactive and FLuc modulator inactive.
COc1ccc([C@@H]2[C@@H](O)[C@H](O)[C@@H](C)N2C)cc1OC was read as SMN2 splice enh inactive and KinaseGlo FLuc inactive.
Screening O=C(/C=C/c1cccc(F)c1)Nc1nccs1 returned ELG1 genotox inconclusive, SMN2 splice enh 11µM, NPC1 promoter act 2µM, KinaseGlo FLuc inactive, Rab9 prom act 1.8µM and FLuc modulator 9.5µM.
Screening O=C(N/N=C/c1ccc(OCC(=O)N2CCCCC2)cc1)c1ccccc1 returned ELG1 genotox inactive, SMN2 splice enh inconclusive, NPC1 promoter act inactive, KinaseGlo FLuc inactive, Rab9 prom act inactive and FLuc modulator inconclusive.
For O=C(Nc1ccc2nc(SCC(=O)N3CCCC3)sc2c1)c1ccccc1 the results were FLuc modulator inactive.
Screening Cc1cc2oc(C(=O)Nc3nonc3C)c(C)c2cc1Cl returned ELG1 genotox inconclusive, NPC1 promoter act inconclusive, Rab9 prom act 3.5µM and FLuc modulator inactive.

Screening data as filed in PubChem BioAssay.
